Results filed as inconclusive are left out. Active and inactive are the calls of the source.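 Rule for the calls: active = compounds whose potency, the dose giving half inhibition, is below 20 µM; inconclusive = compounds meeting neither the active nor the inactive rule; inactive = potency over 20 µM or below 50% inhibition when unfitted.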
target: Integrin alpha-IIb (Homo sapiens) (UniProt P08514); assay: Platelet Adhesion Secondary Assay for Inhibitors of Platelet Integrin alphallb-beta3; details: human platelet adhesion to fibrinogen, calcein fluorescence; inhibition: at 30 µM, active compounds read high
Description: NIH Molecular Libraries Probe Production Network [MLPCN] NIH Chemical Genomics Center [NCGC] MLPCN Grant: 1 R03 MH083257-01 Assay Provider: Barry Coller, Rockefeller University NCGC Assay Overview: The alphaIIbbeta3 receptor plays a vital role in hemostasis and thrombosis, where receptor deficiency causes the hemorrhagic disorder, Glanzmann thrombasthenia, and uncontrolled receptor activation causes thrombosis and blood vessel occlusion. Small molecule inhibitors of alphaIIbbeta3, tirofiban and eptifibatide, have undesirable side effects thought to arise from conformational changes in alphaIIbbeta3. These changes transiently activate the receptor to cause spontaneous platelet aggregation and thrombus formation. […] This secondary assay measures the binding of human plates to fibrinogen, an extracellular matrix protein (Blue et al., 2008). Platelets were loaded with a fluorescent dye, calcein, and added to fibrinogen-coated plates. Following incubation, unbound platelets were removed by washing and bound platelets were detected by measuring fluorescence intensity. Inhibitors of alphaIIbbeta3 block platelet binding to fibrinogen and result in a decrease in fluorescence intensity.
NCGC Assay Protocol Summary: Human fibrinogen (50 ug/mL) in Tris/saline (100 mM NaCl, 50 mM Tris/HCl, pH 7.4; American Diagnostica, Stamford, CT) was added to black, clear-bottom, untreated polystyrene, nonsterile 384-well microtiter plate wells (Corning no. 3711; Acton, MA) using a peristaltic microplate dispenser (WellMate; Matrix, Hudson, NH). After incubating at 22 C for 1 hour, plates were washed 4 times with Tris/saline using an automated plate washer (ELX405; Bio-Tek, Winooski, VT), and wells were then blocked with HBMT (138 mM NaCl, 12 mM NaHCO3, 10 mM HEPES, 2.7 mM KCl, 0.4 mM NaH2PO4, 0.1% glucose, 0.35% BSA, pH 7.4) for at least 1 hour. After 2 additional washes, 15 uL HBMT was allowed to remain in each well. Compounds were added to the wells with a liquid handling robot (MiniTrak V; PerkinElmer, Wellesley, MA) using a pin tool (VP Scientific, San Diego, CA) that added 0.1 uL compound in DMSO. Fifteen microliters 5E11/L calcein-labeled platelets were then added (2.5E11/L final concentration). After 1 hour of adhesion, wells were washed 4 times with HBMT-CaCl2/MgCl2 and the plates were read by an Envision (Perkin Elmer) to detect calcein fluorescence (490 nm excitation and 515 nm emission). Positive controls consisted of wells containing platelets without compounds. Negative controls were wells containing platelets and known inhibitors of alphaIIbbeta3, including mAbs 7E3 and 10E5, and EDTA. Reference Blue R, Murcia M, Karan C, Jirouskova M, and Coller BS. Application of high-throughput screening to identify a novel alphaIIb-specific small- molecule inhibitor of alphaIIbbeta3-mediated platelet interaction with fibrinogen. Blood. 2008, 111(3):1248-56

Sequence of Integrin alpha-IIb (Homo sapiens) (P08514 whole entry, looked up): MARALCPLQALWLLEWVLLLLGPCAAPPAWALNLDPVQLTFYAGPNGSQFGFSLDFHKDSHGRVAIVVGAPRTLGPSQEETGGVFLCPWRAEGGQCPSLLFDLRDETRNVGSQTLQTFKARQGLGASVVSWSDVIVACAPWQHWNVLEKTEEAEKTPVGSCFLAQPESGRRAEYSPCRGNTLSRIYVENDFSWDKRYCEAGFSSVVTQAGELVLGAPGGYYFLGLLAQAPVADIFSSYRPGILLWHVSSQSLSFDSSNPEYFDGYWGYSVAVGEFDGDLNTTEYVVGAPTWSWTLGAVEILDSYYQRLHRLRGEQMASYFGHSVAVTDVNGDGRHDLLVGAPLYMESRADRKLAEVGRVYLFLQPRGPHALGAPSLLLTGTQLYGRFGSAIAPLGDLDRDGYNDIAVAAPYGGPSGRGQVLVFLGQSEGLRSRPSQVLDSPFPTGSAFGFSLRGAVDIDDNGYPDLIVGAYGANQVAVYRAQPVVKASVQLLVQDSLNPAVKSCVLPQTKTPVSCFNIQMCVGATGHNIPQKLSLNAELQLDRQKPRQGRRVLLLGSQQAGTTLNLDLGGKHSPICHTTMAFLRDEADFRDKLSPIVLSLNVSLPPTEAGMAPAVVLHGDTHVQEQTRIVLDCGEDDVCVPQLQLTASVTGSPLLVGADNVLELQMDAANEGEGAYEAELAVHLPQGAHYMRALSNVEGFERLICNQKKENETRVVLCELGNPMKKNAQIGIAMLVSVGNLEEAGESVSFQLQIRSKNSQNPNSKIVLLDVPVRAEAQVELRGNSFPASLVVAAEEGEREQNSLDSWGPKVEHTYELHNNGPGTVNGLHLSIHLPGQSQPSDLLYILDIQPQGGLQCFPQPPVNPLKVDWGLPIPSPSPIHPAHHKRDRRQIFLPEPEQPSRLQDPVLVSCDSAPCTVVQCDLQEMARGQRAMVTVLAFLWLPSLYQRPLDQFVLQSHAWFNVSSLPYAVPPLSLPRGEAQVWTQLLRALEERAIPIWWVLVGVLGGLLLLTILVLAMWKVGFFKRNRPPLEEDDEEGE

| SMILES | inhibition | Potency |
| --- | --- | --- |
| O=C(Nc1cccc(-c2nn3c(=O)cc(N4CCNCC4)nc3s2)c1)c1ccon1 | 32% (inactive) |  |
| Nc1ncc(-c2cccc(-c3nn4c(=O)cc(N5CCNCC5)nc4s3)c2)cn1 |  | 3.5 µM (active) |
| CNCC(=O)Nc1cccc(-c2nn3c(=O)cc(N4CCNCC4)nc3s2)c1 | 24% (inactive) |  |
| O=C(O)c1cccc(-c2cccc(-c3nn4c(=O)cc(N5CCNCC5)nc4s3)c2)c1 |  | 0.46 µM (active) |
| NCC(=O)Nc1cccc(-c2nn3c(=O)cc(N4CCNCC4)nc3s2)c1 |  | 1.1 µM (active) |
| O=C(O)c1ccc(-c2nn3c(=O)cc(N4CCNCC4)nc3s2)cc1 | 48% (inactive) |  |
| CCc1nn2c(=O)cc(-c3ccncc3)nc2s1 | 25% (inactive) |  |
| NC(=O)c1ccc(-c2cccc(-c3nn4c(=O)cc(N5CCNCC5)nc4s3)c2)cc1 |  | 0.855 µM (active) |
| C[C@H](N)C(=O)Nc1cccc(-c2nn3c(=O)cc(N4CCNCC4)nc3s2)c1 |  | 8.2 µM (active) |
| COCc1nn2c(=O)cc(N3CCNCC3)nc2s1 | 18% (inactive) |  |
| Cc1noc(C)c1-c1cccc(-c2nn3c(=O)cc(N4CCNCC4)nc3s2)c1 | 26% (inactive) |  |
| CC(C)(C)c1nn2c(=O)cc(N3CCNCC3)nc2s1 | 21% (inactive) |  |
| CCc1nn2c(=O)cc(N3C(C)CNCC3C)nc2s1 (stereo not given) | 27% (inactive) |  |
| CCc1nn2c(=O)cc(NC3CNC3)nc2s1 | 23% (inactive) |  |
| O=C(O)c1cc(-c2cccc(-c3nn4c(=O)cc(N5CCNCC5)nc4s3)c2)cs1 |  | 2.4 µM (active) |
